# According to PubChem BioAssay (NCI):
# About 83,000 compounds went through this panel and 20% of them were active in at least one assay; those are over-represented in the sample as a whole.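 Cells were grown in 96-well plates and exposed to the test compound at a single concentration for 48 hours; results are reported as percent growth, with values below 10 considered active.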 A number with no mark means an inactive call. Calls of active or inactive are those of the source.
# Key:
# Experiment in all cases: NCI-60 one-dose screen, 48 h (100 = growth as untreated, 0 = no growth, -100 = all killed)
# [1] = test system: HCT-15 colon
# [2] = test system: HT29 colon
# [3] = test system: SNB-75 CNS
# [4] = test system: SNB-19 CNS
# [5] = test system: U251 CNS
# [6] = test system: PC-3 prostate
# [7] = test system: SK-MEL-5 melanoma
# [8] = test system: UACC-62 melanoma
# [9] = test system: LOX IMVI melanoma
# [10] = test system: SK-MEL-28 melanoma
# [11] = test system: SK-MEL-2 melanoma
# [12] = test system: EKVX NSCLC
# [13] = test system: SN12C renal
# [14] = test system: UO-31 renal
# [15] = test system: TK-10 renal; details: 10 µM unless noted
# [16] = test system: ACHN renal
# [17] = test system: CAKI-1 renal
# [18] = test system: A498 renal
# [19] = test system: CCRF-CEM leukemia
# [20] = test system: MOLT-4 leukemia; details: 10 µM unless noted
compound,measurement,setting,value
Cn1cc(-c2cc3nc(-c4cn(C)c5ncccc45)cc(N)n3n2)c2cc(F)ccc21,growth,[1]; 10 µM unless noted,69%
same,growth,[2]; 10 µM unless noted,6.68% (active)
same,growth,[3]; 10 µM unless noted,52.9%
same,growth,[4]; 10 µM unless noted,8.57% (active)
same,growth,[5]; 10 µM unless noted,-41.8% (active)
same,growth,[6]; 10 µM unless noted,32.5%
same,growth,[7]; 10 µM unless noted,78.2%
same,growth,[8]; 10 µM unless noted,80.3%
same,growth,[9]; 10 µM unless noted,44.4%
same,growth,[10]; 10 µM unless noted,92.8%
same,growth,[11]; 10 µM unless noted,83.9%
same,growth,[12]; 10 µM unless noted,69.8%
same,growth,[13]; 10 µM unless noted,51.2%
same,growth,[14]; 10 µM unless noted,52.6%
same,growth,[15],74.6%
same,growth,[16]; 10 µM unless noted,17.6%
same,growth,[17]; 10 µM unless noted,12.8%
same,growth,[18]; 10 µM unless noted,138%
same,growth,[19]; 10 µM unless noted,38.6%
same,growth,[20],55.5%
Nc1cc2ccccc2c(=O)n1NC(=O)c1ccccc1,growth,[1]; 10 µM unless noted,93.8%
same,growth,[2]; 10 µM unless noted,113%
same,growth,[3]; 10 µM unless noted,80.3%
same,growth,[4]; 10 µM unless noted,93.7%
same,growth,[5]; 10 µM unless noted,106%
same,growth,[6]; 10 µM unless noted,91.7%
same,growth,[7]; 10 µM unless noted,96%
same,growth,[8]; 10 µM unless noted,76.5%
same,growth,[9]; 10 µM unless noted,88%
same,growth,[10]; 10 µM unless noted,98.8%
same,growth,[11]; 10 µM unless noted,105%
same,growth,[12]; 10 µM unless noted,87.6%
same,growth,[13]; 10 µM unless noted,100%
same,growth,[14]; 10 µM unless noted,58.3%
same,growth,[15],127%
same,growth,[16]; 10 µM unless noted,93.4%
same,growth,[17]; 10 µM unless noted,83.8%
same,growth,[18]; 10 µM unless noted,145%
same,growth,[19]; 10 µM unless noted,98.9%
same,growth,[20],93.9%
CCOc1ccccc1[C@H]1C(C(=O)c2ccc(Cl)cc2)C2(N[C@@H]1c1ccccc1)C(=O)Nc1ccc(Cl)cc12 (stereo partly specified),growth,[1]; 10 µM unless noted,20.3%
same,growth,[2]; 10 µM unless noted,10.7%
same,growth,[3]; 10 µM unless noted,30.7%
same,growth,[4]; 10 µM unless noted,37.7%
same,growth,[5]; 10 µM unless noted,36.3%
same,growth,[6]; 10 µM unless noted,9.44% (active)
same,growth,[7]; 10 µM unless noted,6.43% (active)
same,growth,[8]; 10 µM unless noted,17.5%
same,growth,[9]; 10 µM unless noted,13.2%
same,growth,[10]; 10 µM unless noted,41.2%
same,growth,[11]; 10 µM unless noted,-11.2% (active)
same,growth,[12]; 10 µM unless noted,21.5%
same,growth,[13]; 10 µM unless noted,-57.3% (active)
same,growth,[14]; 10 µM unless noted,16.7%
same,growth,[15],61.4%
same,growth,[16]; 10 µM unless noted,22.4%
same,growth,[17]; 10 µM unless noted,18.5%
same,growth,[18]; 10 µM unless noted,80.9%
same,growth,[19]; 10 µM unless noted,26.2%
same,growth,[20],-23.4% (active)
Cc1ccc(Nc2nnc(-c3c[nH]c4ccccc34)o2)c(C)c1,growth,[1]; 10 µM unless noted,8.92% (active)
same,growth,[2]; 10 µM unless noted,-37.9% (active)
same,growth,[3]; 10 µM unless noted,27.3%
same,growth,[4]; 10 µM unless noted,31.3%
same,growth,[5]; 10 µM unless noted,5.02% (active)
same,growth,[6]; 10 µM unless noted,28.7%
same,growth,[7]; 10 µM unless noted,6.62% (active)
same,growth,[8]; 10 µM unless noted,7.3% (active)
same,growth,[9]; 10 µM unless noted,1.68% (active)
same,growth,[10]; 10 µM unless noted,54.5%
same,growth,[11]; 10 µM unless noted,31.4%
same,growth,[12]; 10 µM unless noted,21.9%
same,growth,[13]; 10 µM unless noted,18%
same,growth,[14]; 10 µM unless noted,26.4%
same,growth,[15],45.8%
same,growth,[16]; 10 µM unless noted,34.3%
same,growth,[17]; 10 µM unless noted,33.5%
same,growth,[18]; 10 µM unless noted,112%
same,growth,[19]; 10 µM unless noted,-0.0547% (active)
same,growth,[20],0.191% (active)
COc1cc(C2CC(c3ccc(C(F)(F)F)cc3)=Nc3c(N)nc(N)nc3N2)ccc1Oc1nc(Nc2ccc(F)cc2)nc(N(C)C)n1 (stereo unspecified),growth,[1]; 10 µM unless noted,18.5%
same,growth,[2]; 10 µM unless noted,3.28% (active)
same,growth,[3]; 10 µM unless noted,46.6%
same,growth,[4]; 10 µM unless noted,49.3%
same,growth,[5]; 10 µM unless noted,41.4%
same,growth,[6]; 10 µM unless noted,30.7%
same,growth,[7]; 10 µM unless noted,23.9%
same,growth,[8]; 10 µM unless noted,86.3%
same,growth,[9]; 10 µM unless noted,-17.6% (active)
same,growth,[10]; 10 µM unless noted,71.5%
same,growth,[11]; 10 µM unless noted,59.9%
same,growth,[12]; 10 µM unless noted,44.1%
same,growth,[13]; 10 µM unless noted,50.7%
same,growth,[14]; 10 µM unless noted,41.6%
same,growth,[15],65.4%
same,growth,[16]; 10 µM unless noted,48.3%
same,growth,[17]; 10 µM unless noted,40.9%
same,growth,[18]; 10 µM unless noted,65.6%
same,growth,[19]; 10 µM unless noted,69.4%
same,growth,[20],4.31% (active)
CC/C(=C(/c1ccc(O)cc1)c1ccc(OCCN(C)C(=O)COCCOCCNC(=O)Cc2ccc3c(c2)CN([C@@H]2CCC(=O)NC2=O)C3=O)cc1)c1ccccc1,growth,[1]; 1 µM,107%
same,growth,[1]; 10 µM,105%
same,growth,[2]; 1 µM,102%
same,growth,[2]; 10 µM,83%
same,growth,[3]; 1 µM,59.6%
same,growth,[3]; 10 µM,22.7%
same,growth,[4]; 1 µM,79.5%
same,growth,[4]; 10 µM,47.5%
same,growth,[5]; 1 µM,91.9%
same,growth,[5]; 10 µM,88.7%
same,growth,[6]; 1 µM,52.8%
same,growth,[6]; 10 µM,24.4%
same,growth,[7]; 1 µM,96.3%
same,growth,[7]; 10 µM,65.8%
same,growth,[8]; 1 µM,95.6%
same,growth,[8]; 10 µM,88.2%
same,growth,[9]; 1 µM,95.1%
same,growth,[9]; 10 µM,92.1%
same,growth,[10]; 1 µM,98.3%
same,growth,[10]; 10 µM,74.3%
same,growth,[11]; 1 µM,95.4%
same,growth,[11]; 10 µM,64.1%
same,growth,[12]; 1 µM,99.4%
same,growth,[12]; 10 µM,105%
same,growth,[13]; 1 µM,88.7%
same,growth,[13]; 10 µM,53.5%
same,growth,[14]; 1 µM,91.6%
same,growth,[14]; 10 µM,89.4%
same,growth,[16]; 1 µM,102%
same,growth,[16]; 10 µM,106%
same,growth,[17]; 1 µM,99.8%
same,growth,[17]; 10 µM,101%
same,growth,[18]; 1 µM,119%
same,growth,[18]; 10 µM,115%
same,growth,[19]; 1 µM,-11% (active)
same,growth,[19]; 10 µM,16.7%
